# Where “and” joins values, the source holds several entries; their conditions need not be identical. Equal values may be shown once. Inconclusive results are not listed. Where a call stands in place of a potency, no number is given. The source holds several records for some structures; these can differ, active in one and inactive in another. Calls of active or inactive are those of the source. Unless noted, the call rests on the fitted dose curve; in most records, active means well fitted curve in the direction sought with a large enough effect in the repeat runs; inconclusive means weak or mixed curves; inactive means no such curve, though single readings can be large; an effect the other way counts as inactive or inconclusive.
# Experiments:
# [1] = qHTS assay to identify small molecule antagonists of the estrogen receptor alpha (ER-alpha) signaling pathway using the BG1 cell line in the presence of 0.1 nM 17-beta-estradiol - cell viability counter screen (AID 1259241); further: nearly all actives have a fitted effect of over 40% in size; further: potency means the concentration at half of the fitted maximal effect
# Summary of the method: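 VM7Luc4E2 cells (endogenous full-length ER-alpha, 4xERE-luciferase), cultured 5 days in charcoal-stripped serum, exposed to compounds with 0.1 nM 17beta-estradiol (final) for 22 hr at 37C. Viability read in same wells as live-cell protease fluorescence after 30 min.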
# [2] = qHTS assay to identify small molecule antagonists of the androgen receptor (AR) signaling pathway using the MDA cell line in the presence of 0.5 nM R1881 - cell viability counter screen (AID 1259242); further: nearly all actives have a fitted effect of over 45% in size; further: potency means the concentration at half of the fitted maximal effect
# Summary of the method: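 Viability of MDA-kb2 cells was multiplexed with the luciferase AR readout; after 16 hr with compounds and R1881 at 0.5 nM final, CellTiter-Fluor fluorescence was recorded.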
# [3] = biological target: Estrogen receptor (Homo sapiens) (UniProt P03372); assay: qHTS assay to identify small molecule antagonists of the estrogen receptor alpha (ER-alpha) signaling pathway using the BG1 cell line in the presence of 0.1 nM 17-beta-estradiol (AID 1259244); further: nearly all actives have a fitted effect of over 50% in size; further: potency means the concentration at half of the fitted maximal effect
# Sequence of Estrogen receptor (Homo sapiens) (P03372 whole entry, looked up): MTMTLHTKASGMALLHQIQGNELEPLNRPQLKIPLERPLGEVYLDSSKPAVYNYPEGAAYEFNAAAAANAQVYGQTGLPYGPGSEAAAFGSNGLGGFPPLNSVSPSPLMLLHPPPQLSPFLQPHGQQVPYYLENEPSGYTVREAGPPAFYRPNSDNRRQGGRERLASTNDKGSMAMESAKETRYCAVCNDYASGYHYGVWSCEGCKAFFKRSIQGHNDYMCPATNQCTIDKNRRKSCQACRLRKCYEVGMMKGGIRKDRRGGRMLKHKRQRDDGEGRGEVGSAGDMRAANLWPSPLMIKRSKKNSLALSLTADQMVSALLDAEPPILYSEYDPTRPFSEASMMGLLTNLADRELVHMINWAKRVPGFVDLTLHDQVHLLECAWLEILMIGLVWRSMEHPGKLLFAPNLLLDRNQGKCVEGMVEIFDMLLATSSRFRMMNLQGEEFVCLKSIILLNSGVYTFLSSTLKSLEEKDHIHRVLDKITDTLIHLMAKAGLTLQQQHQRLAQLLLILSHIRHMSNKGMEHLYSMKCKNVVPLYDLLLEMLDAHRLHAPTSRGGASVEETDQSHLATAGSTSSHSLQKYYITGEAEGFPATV
# Summary of the method: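 Estradiol at 0.1 nM (final) stimulates the endogenous ER-alpha of VM7Luc4E2 cells carrying an ERE-driven luciferase; compounds are co-incubated 22 h at 37C and luciferase output quantified by luminescence.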
# [4] = qHTS assay to identify small molecule phospholipidosis (PLD) inducers (AID 1259344; active means well fitted curve in the direction sought with a large enough effect; an effect the other way counts as inactive or inconclusive)
# Summary of the method: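 Phospholipidosis is scored by imaging LipidTOX-stained pits in HepG2 cells exposed to compound for 24 h at 37 C; pit counts and integrated intensities per well and per cell serve as outputs.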
# [5] = qHTS assay to identify small molecule agonists of the sonic hedgehog signaling (Shh) pathway - cell viability counter screen (AID 1259366); further: nearly all actives have a fitted effect of over 50% in size; further: potency means the concentration at half of the fitted maximal effect
# Summary of the method: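 NIH/3T3-derived Gli1-Luc reporter cells, 2,000 per well, received compound after 4 h and were treated about 23 h at 37C. Viability measured in the same wells by CellTiter-Fluor fluorescence after 1 h.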
# [6] = qHTS assay to identify small molecule antagonists of the sonic hedgehog signaling (Shh) pathway - cell viability counter screen (AID 1259367); further: nearly all actives have a fitted effect of over 55% in size; further: potency means the concentration at half of the fitted maximal effect
# Summary of the method: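 Cells: 3T3 Gli1-Luc, 2,000/well, 4 hr pre-incubation. Compounds in DMSO, then conditioned medium. Incubation 24 hr, 37C, 5% CO2. CellTiter-Fluor at 23 hr, 1 hr, fluorescence.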
# [7] = qHTS assay to identify small molecule agonists of the sonic hedgehog signaling (Shh) pathway (AID 1259368; calls by dose curve;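 further: NIH/3T3-derived 3T3Gli1-Luc cells carrying a stable Gli1-driven firefly luciferase reporter; series mostly up to about 92 µM; nearly all actives have a fitted effect of over 15% in size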)
# Summary of the method: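 A Gli1 transcriptional response element controlled firefly luciferase in 3T3Gli1-Luc cells. Compounds and a positive control were added 4 hr after plating, and cells were incubated a further 24 hr at 37 C before luminescence detection.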
# [8] = qHTS assay to identify small molecule HDAC inhibitors (AID 1259364); further: potency means the concentration at half of the fitted maximal effect;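 further: wild-type HCT-116 cells with endogenous class I/II HDAC activity; nearly all actives have a fitted effect of over 45% in size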; on activity change, negative = inhibition: top concentration of the series differs between compounds
# Summary of the method: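 Read-out: luminescence of HDAC-Glo I/II reagent, 30 min RT, reflecting class I/II deacetylase activity in whole HCT-116 cells pre-exposed 2 h to DMSO-dissolved compounds.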
# [9] = qHTS assay to identify small molecule HDAC inhibitors - cell viability counter screen (AID 1259365); further: nearly all actives have a fitted effect of over 50% in size; further: potency means the concentration at half of the fitted maximal effect; on activity change, negative = cytotoxicity: series mostly up to about 92 µM
# Summary of the method: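 Wild-type HCT-116 cells, 1,500/well, cultured overnight, then compound-treated 2 h at 37 C. Viability measured as ATP luminescence with CellTiter-Glo after 30 min at room temperature.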
compound,measurement,setting,value
c1cnc2cc3c(cc2n1)C1CNCC3C1,Potency,[1],inactive
same,Potency,[2],inactive
same,Potency,[3],inactive
same,Potency,[4],inactive
same,Potency,[5],inactive
same,Potency,[6],inactive
same,Potency,[7],inactive
CN(C)c1ccc2nc3ccc(=[N+](C)C)cc-3sc2c1,Potency,[1],26.2 µM (active) and 27.3 µM (active) and 29.8 µM (active)
same,Potency,[2],6.11 µM (active) and 1.88 µM (active)
same,Potency,[3],26.2 µM (active) and 27.3 µM (active) and 29.8 µM (active)
same,Potency,[4],inactive
same,Potency,[5],26.2 µM (active) and 43.3 µM (active) and 29.8 µM (active)
same,Potency,[6],54.5 µM (active)
same,Potency,[7],inactive
CCCCC/C=C/CC1CC(=O)OC1=O (centres undefined),Potency,[1],inactive
same,Potency,[2],inactive
same,Potency,[3],inactive
same,Potency,[8],inactive
same,Potency,[9],inactive
same,Potency,[5],inactive
same,Potency,[6],inactive
same,Potency,[7],inactive
C1COC(NC(C2CC2)C2CC2)=N1,Potency,[1],inactive
same,Potency,[2],inactive
same,Potency,[3],inactive
same,Potency,[4],inactive
same,Potency,[9],inactive
same,Potency,[5],inactive
same,Potency,[6],inactive
same,Potency,[7],inactive
NCCCCCC(=O)O,Potency,[1],inactive
same,Potency,[2],inactive
same,Potency,[3],inactive
same,Potency,[4],inactive
same,Potency,[8],inactive
same,Potency,[5],inactive
same,Potency,[6],inactive
same,Potency,[7],inactive
CC(C)(C)c1cc(C(C)(C)C)c(O)c(C(C)(C)C)c1,Potency,[1],inactive
same,Potency,[2],inactive
same,Potency,[3],inactive
same,Potency,[8],inactive
same,Potency,[9],inactive
same,Potency,[5],inactive
same,Potency,[6],inactive
same,Potency,[7],inactive
NC(N)=Nc1nc(CSCC/C(N)=N/S(N)(=O)=O)cs1,Potency,[1],inactive
same,Potency,[2],inactive
same,Potency,[3],inactive
same,Potency,[4],inactive
same,Potency,[8],inactive
same,Potency,[9],inactive
same,Potency,[5],inactive
same,Potency,[6],inactive
same,Potency,[7],inactive
Cc1cccc([N+](=O)[O-])c1C(=O)O,Potency,[1],inactive
same,Potency,[2],inactive
same,Potency,[3],inactive
same,Potency,[8],inactive
same,Potency,[9],inactive
same,Potency,[5],inactive
same,Potency,[6],inactive
same,Potency,[7],inactive
O=C1Nc2ccccc2C1(c1ccc(O)cc1)c1ccc(O)cc1,Potency,[1],298 nM (active)
same,Potency,[2],inactive
same,Potency,[3],486 nM (active) and 237 nM (active)
same,Potency,[8],inactive
same,Potency,[9],inactive
same,Potency,[5],27.3 µM (active) and 9.44 µM (active)
same,Potency,[6],48.6 µM (active)
same,Potency,[7],inactive
O=C1NCC2(CCN(CCc3ccccc3)CC2)O1,Potency,[1],inactive
same,Potency,[2],inactive
same,Potency,[3],inactive
same,Potency,[4],inactive
same,Potency,[8],inactive
same,Potency,[5],inactive
same,Potency,[6],inactive
same,Potency,[7],inactive
CC(C)(C)NC(=O)[C@@H]1CN(Cc2cccnc2)CCN1C[C@@H](O)C[C@@H](Cc1ccccc1)C(=O)N[C@H]1c2ccccc2C[C@H]1O,Potency,[1],inactive
same,Potency,[2],inactive
same,Potency,[4],inactive
same,Potency,[8],inactive
same,Potency,[9],inactive
same,Potency,[7],inactive
CO[Si](OC)(OC)c1ccccc1,Potency,[1],inactive
same,Potency,[2],inactive
same,Potency,[3],inactive
same,Potency,[8],inactive
same,Potency,[5],inactive
same,Potency,[6],inactive
same,Potency,[7],inactive
Nc1nc2ccccc2[nH]1,Potency,[1],inactive
same,Potency,[2],inactive
same,Potency,[3],inactive
same,Potency,[8],inactive
same,Potency,[5],inactive
same,Potency,[6],inactive
same,Potency,[7],inactive
CCCCCCCCCCCCCCCCCl,"activity change, negative = cytotoxicity",[1],9.43% [at 19 µM] (inactive)
same,"viability change, negative = cytotoxic",[2],-2.37% [at 19 µM] (inactive)
same,"activity change, negative = inhibition",[3],26.4% [at 19 µM] (inactive)
same,"activity change, negative = inhibition",[8],11.8% [at 19 µM] (inactive)
same,"viability change, negative = cytotoxic",[5],0.0419% [at 19 µM] (inactive)
same,"viability change, negative = cytotoxic",[6],-3.23% [at 19 µM] (inactive)
same,activity change,[7],"-1.24% [at 18.9 µM, stronger effect = higher value] (inactive)"
CN(C)c1ccc(C(=C2C=CC(=[N+](C)C)C=C2)c2ccccc2)cc1,Potency,[1],30.6 µM (active) and 15 µM (active)
same,Potency,[2],27.3 µM (active) and 2.98 µM (active)
same,Potency,[4],inactive
same,Potency,[8],24.3 µM (active) and inactive and 13.3 µM (active)
same,Potency,[9],61.1 µM (active) and inactive
same,Potency,[5],4.73 µM (active) [middle of 4 runs]
same,Potency,[6],2.98 µM (active) [middle of 4 runs]
same,Potency,[7],inactive
CC(C)(C)NCC(O)c1cc(O)cc(O)c1 (centres undefined),Potency,[1],inactive
same,Potency,[2],inactive
same,Potency,[4],inactive
same,Potency,[8],inactive
same,Potency,[5],inactive
same,Potency,[6],inactive
same,Potency,[7],inactive
Cc1cccc(O)c1C,Potency,[1],inactive
same,Potency,[2],inactive
same,Potency,[3],inactive
same,Potency,[9],inactive
same,Potency,[5],inactive
same,Potency,[6],inactive
same,Potency,[7],inactive
COC(c1ccccc1)(c1ccccc1)[C@H](Oc1nc(C)cc(C)n1)C(=O)O,Potency,[1],inactive
same,Potency,[2],inactive
same,Potency,[4],inactive
same,Potency,[8],inactive
same,Potency,[9],inactive
same,Potency,[5],inactive
same,Potency,[6],inactive
same,Potency,[7],inactive
CCCCN(CCO)CCCC,Potency,[1],inactive
same,Potency,[2],inactive
same,Potency,[3],inactive
same,Potency,[8],inactive
same,Potency,[5],inactive
same,Potency,[6],inactive
same,Potency,[7],inactive
C=C(C)C(=O)O,Potency,[1],inactive
same,Potency,[2],inactive
same,Potency,[3],inactive
same,Potency,[9],inactive
same,Potency,[5],inactive
same,Potency,[6],inactive
same,Potency,[7],inactive
Cc1ccnc2c1NC(=O)c1cccnc1N2C1CC1,Potency,[1],inactive
same,Potency,[2],inactive
same,Potency,[4],inactive
same,Potency,[8],inactive
same,Potency,[9],inactive
same,Potency,[5],inactive
same,Potency,[6],inactive
same,Potency,[7],inactive
O,Potency,[1],inactive
same,Potency,[2],inactive
same,Potency,[8],inactive
same,Potency,[9],inactive
same,Potency,[5],inactive
same,Potency,[6],inactive
same,Potency,[7],inactive
Cc1cc(C2(c3cc(C)c(O)cc3C)OS(=O)(=O)c3ccccc32)c(C)cc1O,Potency,[1],21.7 µM (active) and 15.4 µM (active)
same,Potency,[2],24.3 µM (active) and 15.4 µM (active)
same,Potency,[3],inactive
same,Potency,[9],inactive
same,Potency,[5],24.3 µM (active) and 12.2 µM (active)
same,Potency,[6],27.3 µM (active) and 13.7 µM (active)
same,Potency,[7],inactive
N[C@@H]1CONC1=O,Potency,[1],inactive
same,Potency,[2],inactive
same,Potency,[4],inactive
same,Potency,[8],inactive
same,Potency,[5],inactive
same,Potency,[6],inactive
same,Potency,[7],inactive

# Source: PubChem BioAssay (Tox21)
